# Test results taken from PubChem BioAssay (Tox21).
# “And” between values parts separate entries of the source, which are not always exact repeats. Equal entries are not always repeated. Results filed as inconclusive are left out. Entries that show only a call come without a potency. The source made the active and inactive calls. Unless noted, calls follow the shape of the dose curve; as a rule, active = well fitted curve in the direction sought with a large enough effect in the repeat runs; inconclusive = weak or mixed curves; inactive = no such curve, though single readings can be large; an effect the other way counts as inactive or inconclusive.
# Tests used:
# [1] = qHTS assay to identify small molecule antagonists of the retinoid acid receptor (RAR) signaling pathway - cell viability counter screen (AID 1159551); also: nearly all actives have a fitted effect of over 35% in size; also: potency is read from the fitted curve at half-maximal effect
# Outline: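 ATP-based viability, C3RL4 cells, 6 h at 37 C with 1 uM final retinol co-added after compound; luminescence read 30 min post CellTiter-Glo, RT.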
# [2] = qHTS assay to identify small molecule antagonists of the retinoic acid receptor (RAR) signaling pathway (AID 1159552; also: nearly all actives have a fitted effect of over 50% in size; also: potency is read from the fitted curve at half-maximal effect)
# Outline: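 Retinol signaling pathway inhibitors screened in C3RL4 RARE-luciferase reporter cells seeded overnight at 37 C, then compounds added with 1 uM (final) retinol as pathway substrate. After 6 hr at 37 C, luciferase luminescence read after 30 min at room temperature.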
# [3] = qHTS assay to identify small molecule antagonists of the estrogen related receptor (ERR) signaling pathway from Tox21 library - cell viability counter screen (AID 1224834); also: nearly all actives have a fitted effect of over 30% in size; also: potency is read from the fitted curve at half-maximal effect
# Outline: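 Compounds in DMSO were pinned onto ERR cells that had been incubated for 6 h, and the plates were held at 37 C for 17.5 h. CellTiter-Fluor reagent was then added and fluorescence was measured after 30 min.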
# [4] = qHTS assay to identify small molecule agonists of the retinoic acid receptor (RAR) signaling pathway (AID 1159553)
# Outline: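 Quantitative high-throughput format: the Tox21 10K library was tested on C3RL4 RARE-luciferase cells for 6 hr at 37 C and 5% CO2, with luminescence measured after a 30 min room-temperature reagent step.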
# [5] = qHTS assay to identify small molecule antagonists of the estrogen related receptor (ERR) signaling pathway - cell viability counter screen (AID 1224818);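 also: series mostly up to about 46 µM; viability measured after 17.5 h of compound exposure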
# Outline: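 Quantitative high-throughput viability counter screen in ERR cells. Compounds (DMSO) incubated 17.5 h at 37 C; read-out was CellTiter-Fluor fluorescence.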
# [6] = qHTS assay to identify small molecule antagonists of the estrogen related receptor (ERR) signaling pathway (AID 1224819; also: series mostly up to about 46 µM; nearly all actives have a fitted effect of over 50% in size)
# Outline: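 ERR reporter cell line (NTP) plated at 2,000 cells/well, settled 6 h at 37C/5% CO2, then exposed to LOPAC compounds for 18 h at 37C. One-Glo luciferase luminescence read after 30 min at room temperature.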
# [7] = qHTS assay to identify small molecule agonists of the estrogen related receptor (ERR) signaling pathway (AID 1224820)
# Outline: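 After 6 h plating (2,000 cells/well) and 18 h compound treatment at 37 C, ERR cells were lysed with One-Glo and luminescence read after 30 min at room temperature.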
# [8] = system: estrogen-related receptor alpha (ERRalpha) with PGC-1alpha coactivator, human; experiment: qHTS assay to identify small molecule antagonists of the estrogen related receptor signaling pathway with the pleiotropic PPARgamma coactivator (PGC) (AID 1224821; calls by dose curve;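 also: series mostly up to about 46 µM; lower luminescence signal means antagonism of PGC/ERR signalling; nearly all actives have a fitted effect of over 50% in size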)
# Outline: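 Luminescence from One-Glo luciferase reagent (30 min, room temperature) measured after 18 h compound treatment at 37 °C. Cells carry the PGC/ERR reporter and were seeded 6 h prior to dosing.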
# [9] = qHTS assay to identify small molecule antagonists of the estrogen related receptor signaling pathway with the pleiotropic PPARgamma coactivator (PGC) cell viability counter screen (AID 1224822; also: series mostly up to about 46 µM)
# Outline: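 Cytotoxicity in the PGC/ERR cell line is assessed with CellTiter-Fluor, read as fluorescence intensity 30 min after reagent addition, following 17.5 h compound treatment at 37 C.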
# [10] = qHTS assay to identify small molecule agonists of the estrogen related receptor signaling pathway with the pleiotropic PPARgamma coactivator (PGC) (AID 1224823)
# Outline: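 Luminescence from One-Glo reagent (30 min, room temperature) was read after 18 h compound treatment at 37 C of PGC/ERR cells plated 6 h beforehand; compounds delivered in DMSO by pin tool.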
smiles,measurement,setting,value
N#CCc1ccc(Cl)cc1,Potency,[1],inactive
same,Potency,[2],inactive
same,Potency,[3],inactive
O=C(CCl)C(Cl)Cl,Potency,[1],inactive
same,Potency,[2],15.5 µM (active)
same,Potency,[3],27.6 µM (active)
ClC1=C(Cl)[C@]2(Cl)[C@@H]3[C@@H](Cl)[C@@H](Cl)C[C@@H]3[C@@]1(Cl)C2(Cl)Cl,Potency,[1],inactive
same,Potency,[2],inactive
same,Potency,[3],inactive
N#CSCSC#N,Potency,[1],27.9 µM (active) and 30.3 µM (active)
same,Potency,[2],24.9 µM (active)
same,Potency,[3],62.5 µM (active) and 60.5 µM (active)
CCC(C)(C)C(=O)OC1=C(c2ccc(Cl)cc2Cl)C(=O)OC12CCCCC2,Potency,[1],inactive
same,Potency,[2],inactive
same,Potency,[3],inactive
CCCCCCCCCCBr,Potency,[1],inactive
same,Potency,[2],inactive
same,Potency,[3],inactive
Clc1ccc(Oc2ccccc2)cc1,Potency,[1],inactive
same,Potency,[2],inactive
same,Potency,[3],inactive
CCCCCCCCCCCCCCCCCCn1cc[n+](C)c1,Potency,[1],48.3 µM (active)
same,Potency,[2],21.6 µM (active)
same,Potency,[3],27.1 µM (active)
CCSC(C)CC1CC(=O)C(/C(CC)=N/OC/C=C/Cl)=C(O)C1 (stereo not given),Potency,[1],inactive
same,Potency,[2],inactive
same,Potency,[3],inactive
c1cc[c]([Sb]([c]2ccccc2)[c]2ccccc2)cc1,Potency,[1],inactive
same,Potency,[2],61.1 µM (active)
same,Potency,[3],inactive
COc1cc(N)c(Cl)cc1C(=O)NC1CN2CCC1CC2 (stereo not given),Potency,[1],inactive
same,Potency,[3],inactive
Oc1cccc(-c2ccccc2)c1,Potency,[1],inactive
same,Potency,[2],inactive
same,Potency,[3],inactive
CC1(C)CN=C(NN=C(/C=C/c2ccc(C(F)(F)F)cc2)/C=C/c2ccc(C(F)(F)F)cc2)NC1,Potency,[1],43.3 µM (active)
same,Potency,[2],9.69 µM (active)
same,Potency,[3],21.7 µM (active)
CCOc1cc(C(C)(C)C)ccc1C1COC(c2c(F)cccc2F)=N1 (stereo not given),Potency,[1],inactive
same,Potency,[4],inactive
same,Potency,[3],inactive
CS(=O)(=O)c1ccc(C(=O)C2C(=O)CCCC2=O)c([N+](=O)[O-])c1,Potency,[1],inactive
same,outcome,[5],inactive
same,Potency,[6],inactive
same,outcome,[7],inactive
same,Potency,[8],inactive
same,Potency,[9],inactive
same,outcome,[10],inactive
same,Potency,[3],inactive
COP(N)(=S)OC,Potency,[1],inactive
same,Potency,[2],inactive
same,Potency,[3],inactive
CN(CCCC(O)c1cccnc1)N=O (stereo not given),Potency,[1],inactive
same,Potency,[2],inactive
same,Potency,[3],inactive
COS(=O)(=O)c1ccc(C)cc1,Potency,[1],inactive
same,Potency,[2],inactive
same,Potency,[3],inactive
CC(=[OH+])/C=C(/C)[O-].CC(=[OH+])/C=C(\C)[O-].CC(=[OH+])/C=C(\C)[O-].[Al],Potency,[1],inactive
same,Potency,[3],inactive
